Compound activity as filed in PubChem.
Shown are actives, neighbours in structure and some others; about 3.4% of the full set was active somewhere.
CendR NRP1 mod: modulators of CendR peptide binding to human neuropilin-1 | actives 0.85% (n = 360,000) | FAM-RPARPAR peptide binding to NRP-1, fluorescence polarization | O14786 | inhibition, % at 25 µM;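 active means inhibition or corrected inhibition above about 18%, plus a signal ratio from 0.5 to 1.5, limit read from the data, passing the limit was not always enough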
ADAM17 inh: inhibitors of human ADAM17. P78536. recombinant ADAM17, EDANS/DABCYL FRET peptide cleavage. AID 720648. actives 0.83% (n = 370,000). inhibition, % at 6.95 µM;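 active means inhibition above the mean of compounds lying between control limits plus 3 SD, set per campaign, cut at about 8.5% in these data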
proKLK7 act: activates the human kallikrein-7 zymogen. P49862. purified proKLK7, EDANS-DABCYL substrate fluorescence; 100% is mature enzyme control, 0% vehicle. activation, % at 7 µM. actives 0.9% (n = 370,000). AID 652039;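 active means activation above the mean of all tested compounds plus 3 SD, computed per campaign excluding outliers beyond control limits, cut at about 13% in these data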
sPLA2-III inh: Blocks human group III sPLA2 activity | Q9NZ20 | QFRET BODIPY PC-A2 liposome hydrolysis, fluorescence | inhibition, % at 12.2 µM | actives 0.56% (n = 370,000) | AID 743126;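 active means inhibition above mean plus 3 SD of compounds lying within the high and low control bounds, cut at about 19% in these data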
ADAM10 inh: inhibits human ADAM10 | inhibition, % at 7 µM | O14672 | AID 720582 | recombinant ADAM10, EDANS/DABCYL FRET peptide cleavage, 3 h | actives 0.62% (n = 370,000);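 active means inhibition above a per-campaign cutoff equal to the mean of compounds falling between control-based bounds plus 3 SD, cut at about 20% in these data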
ADAM10 confirm: human ADAM10 inhibition, confirmation. shares compounds with ADAM10 inh. ADAM10 QFRET peptide cleavage, EDANS fluorescence. inhibition, % at 6.95 µM. actives 1% (n = 2,100);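 active means inhibition above about 20% chosen separately for each screening run, limit read from the data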
ADAM17 counter: ADAM17 inhibition, counter-screen for ADAM10 exosite hits. actives 0.5% (n = 2,100). inhibition, % at 6.95 µM. ADAM17 QFRET peptide cleavage, EDANS fluorescence. shares compounds with ADAM10 inh;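 active means mean triplicate inhibition above the solvent-only control wells' mean plus 3 SD, cut at about 12% in these data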
Large screens that a line does not name were inactive (follow-up assays come after a bar, where shown); ! = not confirmed by another sample.

Cn1cc(C(=O)c2ccc(Cl)cc2Cl)cc1C(=O)N/N=C(\N)COc1ccc(Cl)cc1Cl	ADAM17 inh 20, ADAM10 inh 30 | ADAM10 confirm inactive | ADAM17 counter inactive
COC(=O)c1c(C)nc2c(c(SC)nn2-c2ccccc2)c1N	none
OC(c1ccc2c(c1)OCO2)c1ncc(-c2cccc(C(F)(F)F)c2)[nH]1 (stereo not given)	ADAM10 inh 20 | ADAM10 confirm inactive | ADAM17 counter inactive
CCSc1ccccc1C(=O)Nc1cc(OC)c(OC)c(OC)c1	none
C/C=C(\C)C(=O)N1CC2(CC(c3cccc(NC(=O)COc4ccc(Cl)cc4)c3)=NO2)C[C@@H]1C(N)=O (stereo not given in full)	ADAM10 inh 85.1 | ADAM10 confirm inactive | ADAM17 counter inactive
COc1ccccc1CCC(=O)N(C)CC(=O)Nc1ccc(Cl)c(C(F)(F)F)c1	ADAM10 inh 22 | ADAM10 confirm inactive | ADAM17 counter inactive
CC(C)NC(=O)c1onc(CSc2cccc3ccccc23)c1C(=O)O	ADAM10 inh 85.5 | ADAM10 confirm inactive | ADAM17 counter inactive
COC(=O)[C@]12C[C@H](CC(=O)NCc3cccc(C(F)(F)F)c3)C(=O)N(Cc3cccc4ccccc34)C1=C[C@H](C(C)C)O[C@@H]2C1CC1	ADAM10 inh 25 (no result: CendR NRP1 mod) | ADAM10 confirm inactive | ADAM17 counter inactive
CCCn1nc([N+](=O)[O-])c(C(C#N)c2nc3ccccc3o2)c(Cl)c1=O (stereo not given)	ADAM10 inh 21 | ADAM10 confirm inactive | ADAM17 counter inactive
COc1cc(CNc2nc3c(C)cc(C)cc3s2)ccc1O	ADAM10 inh 22 | ADAM10 confirm inactive | ADAM17 counter inactive
C/C(=N\NC(=S)NCc1ccccc1)c1cccc(Br)c1	ADAM10 inh 21 | ADAM10 confirm inactive | ADAM17 counter inactive
O=C1N(CCCO)CCC12CCC(c1ccccc1)CC2 (stereo not given)	ADAM10 inh 88! (no result: CendR NRP1 mod) | ADAM10 confirm inactive | ADAM17 counter inactive
COc1ccc(S(=O)(=O)N2CCCc3nc(-c4ccccc4)ccc32)cc1	none (no result: CendR NRP1 mod)
Cc1cc2ncn(S(=O)(=O)N(C)C)c2cc1C	none
CCC(=C(c1ccc(OC)cc1)c1ccc(OC)cc1)c1cn(CC(O)CN2CCN(C)CC2)c2ccccc12 (stereo not given)	ADAM10 inh 25 | ADAM10 confirm inactive | ADAM17 counter inactive
COc1cc(CCC(=O)OCC(=O)Nc2cccc(S(=O)(=O)N(C)C)c2)cc(OC)c1OC	none
CC1(C)CC(=O)c2c(oc3cc(O)c(O)cc23)C1	ADAM10 inh 21 | ADAM10 confirm inactive | ADAM17 counter inactive
CC(C)(C)OC(=O)[C@H](Cc1ccccc1)NC(=O)c1nc[nH]c1C(=O)N1CCN(c2ccccc2)CC1	ADAM10 inh 22 | ADAM10 confirm inactive | ADAM17 counter inactive
CCCCCCNC(=O)c1c(N)[nH]c(C(=O)c2ccccc2)c1-c1ccc(O)cc1	none (no result: CendR NRP1 mod, proKLK7 act)
C[C@H](O)[C@@H]1C(=O)N2CCc3c([nH]c4cccc(-c5ccccc5)c34)[C@@H]2C[C@@H]1N(C)CC1CCCCC1	none (no result: CendR NRP1 mod)
COc1ccccc1-c1nnc(SC(C(=O)c2c[nH]c3ccccc23)c2ccccc2)n1C (stereo not given)	ADAM10 inh 23 | ADAM10 confirm inactive | ADAM17 counter inactive
CC(C)C[C@H](NC(=O)c1[nH]cnc1C(=O)N[C@@H](C)C(=O)OC(C)(C)C)C(=O)OCc1ccccc1	ADAM17 inh 12, ADAM10 inh 21 | ADAM10 confirm inactive | ADAM17 counter inactive
COc1ccc(-n2c(Cc3cccn3C)nnc2SCC(=O)Nc2ccccc2)cc1	none
COC(=O)Nc1ccc2c(c1)OCO2	none
COC(=O)[C@]12C[C@H](CC(=O)NCCC(C)C)C(=O)N(Cc3ccco3)C1=C[C@H](COCc1ccccc1)O[C@@H]2C	ADAM10 inh 52.9 (no result: CendR NRP1 mod) | ADAM10 confirm inactive | ADAM17 counter inactive
O=C(NCCc1ccccc1)c1oc2ccccc2c1COc1ccccc1	ADAM10 inh 20 | ADAM10 confirm inactive | ADAM17 counter inactive
Cc1ccc(S(=O)(=O)c2cc(Nc3ccccc3)ccc2O)cc1	none
COc1ccc(Cl)cc1NC(=O)CN(C)C(=O)CN1C(=O)NC(C)(c2ccc3ccccc3c2)C1=O (stereo not given)	ADAM10 inh 27 | ADAM10 confirm inactive | ADAM17 counter inactive
COc1ccc2c(c1)C[C@@H](CON1C(C)(C)CCCC1(C)C)N2S(=O)(=O)c1ccc(C)cc1	none (no result: CendR NRP1 mod, proKLK7 act)
